This is a sample that favours compounds with a hit; in the whole collection about 12% have one here.
BAZ2B block: qHTS Assay for Inhibitors of BAZ2B; AlphaScreen BAZ2B-H3K14Ac peptide displacement; Potency, µM (top dose mostly 114 µM), for the others: at the top dose activity change, negative = inhibition, actives largely listed as inhibitors; 360,000 tested, 4.4% active; further: on the % scale 0 is the no-effect control and ±100 the full control effect; nearly all actives have a fitted effect of over 60% in size
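BAZ2B 50 nM plus b-H3(5-23)K14Ac 50 nM, PBS pH 7.4/0.01% Tween-20, 30 min RT; compound added (max 110 uM), 30 min RT; streptavidin donor/Ni-chelate acceptor beads 10 ug/mL final, 20 min dark; AlphaScreen read.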
G9a block: qHTS Assay for Inhibitors of Histone Lysine Methyltransferase G9a. Histone-lysine N-methyltransferase EHMT2 (Homo sapiens), Q96KQ7. G9a H3K9 monomethylation, AlphaScreen, 2 h. Potency, µM (series often up to 102 µM), inactives show at the highest dose activity, negative = inhibition, hits mostly inhibitors. 350,000 tested, 8.8% active; further: on the % scale 0 is the no-effect control and ±100 the full control effect; nearly all actives have a fitted effect of over 75% in size
Target sequence (Q96KQ7 913-1193 limits assumed): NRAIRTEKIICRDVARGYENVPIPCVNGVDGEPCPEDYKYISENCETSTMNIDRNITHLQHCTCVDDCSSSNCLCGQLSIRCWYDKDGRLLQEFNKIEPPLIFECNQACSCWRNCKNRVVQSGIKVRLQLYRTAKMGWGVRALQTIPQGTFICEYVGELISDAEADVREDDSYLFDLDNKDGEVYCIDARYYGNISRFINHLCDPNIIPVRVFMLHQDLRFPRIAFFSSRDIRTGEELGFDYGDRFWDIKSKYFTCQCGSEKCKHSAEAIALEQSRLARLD
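Quantitative HTS format: methyltransferase activity on a biotin-tagged H3K9 peptide is measured by AlphaScreen, using a rabbit anti-monomethyl-H3K9 antibody with streptavidin donor and anti-IgG acceptor beads. Final levels are 20 nM enzyme, 500 nM peptide, 20 uM SAM; 2 h RT.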
JMJD2A Tudor inh: qHTS Assay for Inhibitors of JMJD2A-Tudor Domain | AlphaScreen JMJD2A-Tudor / H3K4me3 peptide binding | Lysine-specific demethylase 4A (Homo sapiens), O75164 | Potency, µM (titrated, usually from 114 µM), for inactives: at the top dose activity change, negative = inhibition, most hits filed as inhibitors | 390,000 tested, 4.4% active; further: on the % scale 0 is the no-effect control and ±100 the full control effect; nearly all actives have a fitted effect of over 50% in size
TDP1 block: qHTS Assay for Inhibitors of Tyrosyl-DNA Phosphodiesterase (TDP1). Tyrosyl-DNA phosphodiesterase 1 (Homo sapiens), Q9NUW8. recombinant TDP1, AlphaScreen DNA substrate cleavage. 350,000 tested, 0.28% active. Potency, µM (series often up to 130 µM), for the others: top-dose activity change, negative = inhibition, actives largely listed as inhibitors. AID 485290, 2010; further: on the % scale 0 is the no-effect control and ±100 the full control effect; nearly all actives have a fitted effect of over 40% in size
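Enzyme-compound mixtures sat 15 min at room temperature, followed by a 5 min reaction with 15 nM final substrate and 10 min with AlphaScreen beads. Recombinant human Tdp1 was used at 1 nM final.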
Sfp PPTase inh: qHTS Assay for Inhibitors of Bacillus subtilis Sfp phosphopantetheinyl transferase (PPTase) | Biochemical Sfp PPTase activity, qHTS | 310,000 tested, 3.5% active | AID 1490, 2009 | Potency, µM, for inactives: largest response in the series, negative = inhibition, actives largely listed as inhibitors;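 further: the enzyme is Sfp with the accession as filed and its product quenches rhodamine fluorescence; 0% = enzyme reaction without inhibitor and -100% = no enzyme wells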
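With Hepes-Na pH 7.6 buffer containing 10 mM MgCl2, Sfp (15 nM) modified BHQ-2-YbbR (12.5 uM) using rhodamine-CoA (5 uM). Two reads 30 minutes apart at 525/598 nm yielded each well's rate.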
HP1b chromo inh: HTS for Inhibitors of HP1-beta Chromodomain Interactions with Methylated Histone Tails | Chromobox protein homolog 1 (Homo sapiens), P83916 | AlphaScreen HP1-beta / biotin-H3K9me3 peptide binding | Potency, µM (series often up to 114 µM), for the others: top-dose activity change, negative = inhibition, actives largely listed as inhibitors | 390,000 tested, 0.56% active; further: nearly all actives have a fitted effect of over 70% in size
Target sequence (P83916 whole entry, looked up): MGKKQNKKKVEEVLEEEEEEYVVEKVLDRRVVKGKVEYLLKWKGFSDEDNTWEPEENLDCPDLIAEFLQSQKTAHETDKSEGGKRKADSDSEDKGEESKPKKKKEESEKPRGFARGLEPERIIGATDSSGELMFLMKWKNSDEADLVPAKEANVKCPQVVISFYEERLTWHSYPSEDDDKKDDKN
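Compound inhibition of the preformed complex between 50 nM HP1-beta and 50 nM biotinylated H3K9me3 peptide was read by AlphaScreen. Buffer was PBS pH 7.4 with 0.01% Tween-20. Incubations ran 30 min at room temperature, with 10 ug/mL donor/acceptor beads.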
Active calls of the source: *; u = inconclusive; x = no result given; [ ] = remark or other dose. The call rests on the fitted dose curve; in most records, active means well fitted curve in the direction sought with a large enough effect; inconclusive means small, poorly fitted or top-dose-only effect, or another doubt; inactive means no such curve, though single readings can be large; an effect the other way counts as inactive or inconclusive. Potency means the concentration at half of the fitted maximal effect.

SMILES	BAZ2B block	G9a block	JMJD2A Tudor inh	TDP1 block	Sfp PPTase inh	HP1b chromo inh
O=C(NC(=S)NCc1ccccc1)c1ccccc1F	6.4%[57.1 µM]	57.5%	33.7%	-1.9%	10.6%	127.7%
COc1cc(C2C3=C(CC(c4ccco4)CC3=O)Nc3ccccc3N2C(C)=O)cc(OC)c1OC (centres undefined)	u	u	u	-2.0%	17.8µM*	10.6%
COc1ccc(-n2c(SCC(=O)Nc3ccc(C(=O)O)cc3)nnc2-c2ccccc2)cc1OC	56.2µM*	u	-18.4%	x	15.2%	47.1%
CC1(O)CC(C)(C)C(C#N)C(=O)N1 (centres undefined)	x	x	-15.9%	x	x	11.5%[57 µM]
CC(C)C[C@@H]1NC(=O)[C@H](C(C)C)NC(=O)c2cc([N+](=O)[O-])cc(I)c2OCC[C@@H](C(N)=O)NC1=O	-35.0%	44.7µM*	-24.6%	1.3%	5.6%	38.2%
O=C(Nc1ccccc1)c1sc2cc(C(F)(F)F)cnc2c1-c1cccs1	2.6%	u	28.2µM*	0.0%	0.6%	6.3%
COc1ccccc1-c1sc2cc3c(cc2c1C#CC1(O)CCCCC1)OCO3	79.4µM*	3.9%[0.501 µM]	-24.6%	-3.9%	x	62.3%
Cn1cnc2c(ncn2[C@@H]2O[C@H](CO)[C@@H](O)[C@H]2O)c1=N	x	34.6%[59 µM]	x	7.3%	22.1%	x
CC(C)OC(=O)c1sc2nc(-c3ccccc3)ccc2c1N	5.4%	x	18.5%	-9.6%	-18.4%	44.0%
S=c1[nH]nc(-c2ccncc2)n1/N=C/C=C/c1ccccc1	-30.5%	u	4.47µM*	12.4%	-18.6%	u
CSCCC(NC(=O)c1cc([N+](=O)[O-])ccc1Cl)C(=O)O (centres undefined)	12.9%	79.4µM*	-7.8%[57.1 µM]	3.2%	-2.8%	47.3%
COc1cccc(CN2CC(C(=O)NCCOc3ccccc3)CCC2=O)c1 (centres undefined)	-3.7%	17.0%	-2.8%	1.0%	3.9%	18.2%
CCN=C(NCC)SC1CC(=O)N(CCc2ccccc2)C1=O (centres undefined)	x	x	-8.2%	x	x	9.0%
COc1ccc(OC)c(NC(=O)C(=O)N/N=C(\C)CC(=O)Nc2ccc(Cl)cn2)c1	-0.3%	20.5%	-27.5%	3.7%	8.4%	35.6%
CC(C[N+](C)(C)C)OC(=O)C1(c2ccccc2)CCCC1 (centres undefined)	-31.8%	-39.1%[12.7 µM]	-6.6%	-2.8%	4.8%	4.7%
O=C(Nc1ccc(S(=O)(=O)N2CCOCC2)cc1)c1ccco1	-1.8%	3.9%[12.7 µM]	-24.4%[57.1 µM]	2.3%	7.3%	40.3%
Cc1oc(-c2ccc(Cl)cc2)nc1CN1CCCC(C(=O)NCCc2ccc(Cl)cc2)C1 (centres undefined)	-34.0%	u	u	4.6%	x	8.9%
Cc1cc(N2CCN(C)CC2)ccc1NC(=O)c1cccc(S(=O)(=O)N2CCc3ccccc3C2)c1	u	28.2µM*	-35.0%	3.7%	-17.9%	u
CCOC(=O)[C@H]1[C@H]2COc3ccc(Br)cc3[C@H]2N2C(=O)CNC(=O)[C@@]12C	8.5%	5.1%[0.501 µM]	-14.5%	0.5%	x	48.0%
Cn1c(=O)n(Cc2ccco2)c(=N)c2c3c(sc21)CCC3	u	-2.0%[59 µM]	u	-2.0%	-10.7%	6.9%
Cc1cc(C2=NNC(=Nc3ccccc3)SC2)c(C)n1C	u	8.91µM*	u	4.6%	31.6µM*	u
c1csc(CN2CCOCC2)c1	35.5µM*	8.91µM*	2.82µM*	-14.1%	-16.9%	u
Cc1nc(N2CCCC2)ncc1C(=O)NCc1cccc(Cl)c1	-4.3%	15.2%[59 µM]	4.0%	-6.2%	x	20.2%
CCN(CCNC(=O)CN(C)S(=O)(=O)c1cccc2nsnc12)c1ccccc1	u	39.8µM*	u	10.1%	-13.1%	-1.5%
CCN(CC)C(=O)Cc1cc(C(=O)O)c2ccccc2n1	-33.9%	-5.8%[59 µM]	-12.3%	2.3%	18.5%	19.1%
SMILES	BAZ2B block	G9a block	JMJD2A Tudor inh	TDP1 block	Sfp PPTase inh	HP1b chromo inh
CN1/C(=C\C(=O)COC(=O)c2nccnc2N)C(C)(C)c2ccccc21	-33.2%	-8.9%[0.501 µM]	-16.6%	x	x	14.2%
COc1cccc([C@@H]2Oc3ccc(Br)cc3C[C@H]2OC(=O)NS(=O)(=O)c2ccc(F)cc2)c1	x	x	x	5.6%	6.3%	x
CC(C)[C@H](NC(=O)c1ccc(F)cc1)C(=O)NC1=NCCS1	0.3%	7.4%	17.8µM*	-2.7%	15.6%	18.6%
Cc1ccc(/C=N/n2c(COc3ccccc3)n[nH]c2=S)cc1	-12.3%	8.91µM*	u	x	u	7.2%
O=C(c1cc(S(=O)(=O)N2CCOCC2)ccc1Cl)N1CCc2ccccc2C1	-3.8%	25.0%	-18.2%	3.6%	23.3%	14.6%
CN1C(=O)CC(Sc2ccccc2C(=O)O)C1=O (centres undefined)	-26.1%	10.5%[12.7 µM]	9.3%	-10.3%	8.8%	35.2%
COc1ccc(S(=O)(=O)N(C)C)cc1NCC(=O)Nc1cccc(C#N)c1	-28.4%	-31.8%	-10.4%	-1.2%	9.8%	0.3%
O=C(NCCCn1ccnc1)C(=O)NCC(c1cccnc1)N1CCN(c2ccc(F)cc2)CC1 (centres undefined)	50.1µM*	50.1µM*	-34.0%	-5.3%	-25.5%	28.5%
Cc1cc(OCCOCCN(C)C)ccc1Cl	u	u	28.2µM*	x	-29.4%	u
O=C(NCCc1ccccc1)c1ccc(-c2ccccc2Cl)o1	-13.7%	44.7µM*	25.0%	-11.8%	6.2%	8.9%
Cc1nonc1NC(=O)CSc1nnnn1-c1ccccc1	1.5%	5.6%	4.6%	0.0%	9.5%	13.2%
O=C1C(=O)N(Cc2ccccc2)C(c2cccc(O)c2)/C1=C(\O)c1ccc2c(c1)OCCO2 (centres undefined)	56.2µM*	44.7µM*	-10.7%	5.6%	0.3%	34.6%
COc1ccc2nc(N3C(=O)C(O)=C(C(=O)c4ccco4)C3c3ccccc3OC)sc2c1 (centres undefined)	u	35.5µM*	-2.3%	8.3%	16.8%	29.7%
CSCC[C@@H]1NC(=O)[C@@H](NC(=O)[C@H](CCCNC(=N)N)NC(=O)[C@H](CC(C)C)NC(=O)[C@H](CCSC)NC(=O)[C@H](CC(=O)O)NC(=O)[C@H](Cc2ccccc2)NC(=O)[C@@H](N)CC(=O)O)CSSC[C@@H](C(=O)N[C@@H](Cc2c[nH]c3ccccc23)C(=O)N[C@@H](CCC(N)=O)C(=O)N[C@@H](Cc2ccc(O)cc2)C(=O)O)NC(=O)[C@@H]2CCCN2C(=O)[C@H](CCCNC(=N)N)NC(=O)[C@H](Cc2ccccc2)NC(=O)[C@H](C(C)C)NC(=O)[C@H](CCCNC(=N)N)NC(=O)CNC(=O)[C@H](CC(C)C)NC1=O	x	x	x	10.8%	x	x
CN(C)CCCNc1nc2sc3c(c2c(=O)n1CCc1ccccc1)CCCCC3	u	44.7µM*	u	2.6%	-21.0%	u
CCn1c2c(c(=O)n3ncc(C(=O)Nc4cc(Cl)ccc4C)c13)CN(Cc1ccc(OC)cc1)CC2	-14.1%	8.1%[59 µM]	-10.2%	1.8%	x	12.9%[57 µM]

Screening data from PubChem BioAssay.
